Records with an inconclusive call do not appear. A call without a number means that no potency is given here. Values without a mark were called inactive. Active and inactive are the calls of the source. Calls follow the shape of the dose curve; as a rule, active = well fitted cell-killing curve with a large enough effect in the repeat runs; inconclusive = weak or mixed curves, or effect the other way; inactive = flat fitted curve, though single readings scatter.
How the values were obtained:
[1] = cAMP Responsive Elements (CRE) small molecule antagonists, cell-based qHTS assay: qHTS cell viability counter screen (AID 2060913); also: nearly all actives have a fitted effect of over 40% in size; also: potency is read from the fitted curve at half-maximal effect
Procedure, shortened: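 Steps: cells plated and held 18 hrs at 37 C/5% CO2; compounds and NKH477 (0.25 uM final) added; 3 hrs incubation; reporter substrate read; CellTiter-Glo added to measure cytotoxicity by luminescence.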

[2] = cAMP Responsive Elements (CRE) small molecule agonists, cell-based qHTS assay: qHTS cell viability counter screen (AID 2060914); also: nearly all actives have a fitted effect of over 50% in size
Procedure, shortened: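 Luminescence read-out (CellTiter-Glo, 30 min RT) of ATP-based viability in CRE-bla HEK 293T cells, run in the same wells as the β-lactamase reporter assay after 3 h compound treatment at 37 °C.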

## CCOP(=S)(OCC)SCCl
[1]
  Potency: inactive
[2]
  Potency: inactive

## ClCCCCCCCl
[1]
  Potency: inactive
[2]
  Potency: inactive

## CCOC(=O)COc1ccc(Cl)cc1Cl
[1]
  Potency: inactive
[2]
  Potency: inactive

## N#CCC#N
[1]
  Potency: inactive
[2]
  Potency: inactive

## O=NN1CCCC1
[1]
  Potency: inactive
[2]
  Potency: inactive

## O=[N+]([O-])c1cc(Cl)c(Cl)c(Cl)c1
[1]
  Potency: inactive
[2]
  Potency: inactive

## Clc1cc2c(cc1Cl)Oc1cc(Cl)c(Cl)cc1O2
[1]
  viability change, negative = cytotoxic: 7.14% [at 0.349 µM]
[2]
  activity change, negative = cytotoxicity: 1.6% [at 0.349 µM]

## CCC/C=N/O
[1]
  Potency: inactive
[2]
  Potency: inactive

## CC(=O)C(Cl)(Cl)Cl
[1]
  Potency: 26.4 µM (active)
[2]
  Potency: inactive

## CNC(=O)Oc1cccc(C(C)C)c1
[1]
  Potency: inactive
[2]
  Potency: inactive

## CCOC(=S)S
[1]
  Potency: inactive
[2]
  Potency: inactive

## CCOP(=S)(OCC)OP(=S)(OCC)OCC
[1]
  Potency: inactive
[2]
  Potency: inactive

## O=C(O)C(F)(F)C(F)(F)C(F)(F)C(F)(F)C(F)(F)C(F)(F)C(F)(F)F
[1]
  Potency: inactive
[2]
  Potency: inactive

## C1CS1
[1]
  Potency: inactive
[2]
  Potency: inactive

## O=C1c2ccccc2C(=O)N1SC(Cl)(Cl)Cl
[1]
  Potency: inactive
[2]
  Potency: inactive

## CCNc1nc(NC(C)(C)C)nc(SC)n1
[1]
  Potency: inactive
[2]
  Potency: inactive

## CCN(CC)C(=O)N[C@@H]1C=C2c3cccc4[nH]cc(c34)C[C@@H]2N(C)C1
[1]
  Potency: inactive
[2]
  Potency: inactive

## O=C(O)CC(O)(CC(=O)O)C(=O)O
[1]
  Potency: inactive
[2]
  Potency: inactive

## [Cl][Sn]([Cl])([Cl])[Cl]
[1]
  Potency: inactive
[2]
  Potency: inactive

## CCSC(=O)Cl
[1]
  Potency: inactive
[2]
  Potency: inactive

## NC(=O)CCl
[1]
  Potency: inactive
[2]
  Potency: inactive

## CCOC(=O)N(C)N=O
[1]
  Potency: inactive
[2]
  Potency: inactive

## O=C(Cl)c1ccc(Cl)cc1
[1]
  Potency: inactive
[2]
  Potency: inactive

## O=C(N[C@H]1CN2CCC1CC2)c1cc2ccoc2cn1
[1]
  Potency: inactive
[2]
  Potency: inactive

## CC1=C(C(=O)Nc2ccccc2)SCCO1
[1]
  Potency: inactive
[2]
  Potency: inactive

## c1ccoc1
[1]
  Potency: inactive
[2]
  Potency: inactive

## O=C(Cc1ccccc1)OCCc1ccccc1
[1]
  Potency: inactive
[2]
  Potency: inactive

## C=CC1CC=CCC1 (configuration not stated)
[1]
  Potency: inactive
[2]
  Potency: inactive

## NC1(c2ccccc2)CCCCC1
[1]
  Potency: inactive
[2]
  Potency: inactive

## C#CCN1C(=O)COc2cc(F)c(N3C(=O)C4=C(CCCC4)C3=O)cc21
[1]
  Potency: inactive
[2]
  Potency: inactive

## Cc1cc(OC(=O)N(C)C)nn1C(=O)N(C)C
[1]
  Potency: inactive
[2]
  Potency: inactive

## Cc1c(F)c(F)c(COC(=O)C2C(/C=C(\Cl)C(F)(F)F)C2(C)C)c(F)c1F (configuration not stated)
[1]
  Potency: inactive
[2]
  Potency: inactive

## Oc1c(Cl)cccc1Cl
[1]
  Potency: inactive
[2]
  Potency: inactive

## O=[N+]([O-])c1ccccc1
[1]
  Potency: inactive
[2]
  Potency: inactive

## Nc1c(Cl)c(Cl)nc(C(=O)O)c1Cl
[1]
  Potency: inactive
[2]
  Potency: inactive

## BrCBr
[1]
  Potency: inactive
[2]
  Potency: inactive

## O=C(O)c1cccc(Cl)c1
[1]
  Potency: inactive
[2]
  Potency: inactive

## O=[N+]([O-])c1ccc2ccc3cccc4ccc1c2c34
[1]
  Potency: inactive
[2]
  Potency: inactive

## CN/C(=N\[N+](=O)[O-])NCc1cnc(Cl)s1
[1]
  Potency: inactive
[2]
  Potency: inactive

## CC(=O)C(Cl)Cl
[1]
  Potency: inactive
[2]
  Potency: inactive

## CCCC[n+]1cccc(C)c1
[1]
  Potency: inactive
[2]
  Potency: inactive

## CN1C(=O)[C@@H](NC(=O)c2cc3ccccc3[nH]2)N=C(c2ccccc2)c2ccccc21
[1]
  Potency: inactive
[2]
  Potency: inactive

## CCN1CCCC1CNC(=O)C(O)(c1ccccc1)c1ccccc1 (configuration not stated)
[1]
  Potency: inactive
[2]
  Potency: inactive

## c1cc[c]([Hg][c]2ccccc2)cc1
[1]
  Potency: inactive
[2]
  Potency: inactive

## COc1cc(CCN)cc(OC)c1OC
[1]
  Potency: inactive
[2]
  Potency: inactive

## CCCCCCCC(=O)Cl
[1]
  Potency: inactive
[2]
  Potency: inactive

## CCCC[n+]1ccccc1
[1]
  Potency: inactive
[2]
  Potency: inactive

## C[N+]1(C)[C@@H]2CC[C@H]1CC(OC(=O)C(CO)c1ccccc1)C2 (some centres not stated)
[1]
  Potency: inactive
[2]
  Potency: inactive

## Clc1ccc(C(Cl)(Cl)Cl)cn1
[1]
  Potency: inactive
[2]
  Potency: inactive

## COc1ccccc1OC
[1]
  Potency: inactive
[2]
  Potency: inactive

## COC(=O)C1=CCCN(C)C1
[1]
  Potency: inactive
[2]
  Potency: inactive

## CCOP(=O)(OCC)OCC
[1]
  Potency: inactive
[2]
  Potency: inactive

## N#CCNCC#N
[1]
  Potency: inactive
[2]
  Potency: inactive

## CCc1cc2c(s1)-n1c(C)nnc1CN=C2c1ccccc1Cl
[1]
  Potency: inactive
[2]
  Potency: inactive

## Oc1ccccc1-c1ccccc1
[1]
  Potency: inactive
[2]
  Potency: inactive

## Cl/C=C/CCl
[1]
  Potency: inactive
[2]
  Potency: inactive

## COc1ccc(C(CN(C)C)C2(O)CCCCC2)cc1 (configuration not stated)
[1]
  Potency: inactive
[2]
  Potency: inactive

## CNC(=O)O/N=C(\SC)C(=O)N(C)C
[1]
  Potency: inactive
[2]
  Potency: inactive

## c1cc(OCC2CO2)ccc1Cc1ccc(OCC2CO2)cc1 (configuration not stated)
[1]
  Potency: inactive
[2]
  Potency: inactive

## COc1ccc2c(c1OC)C(=O)O[C@@H]2[C@H]1c2cc3c(cc2CCN1C)OCO3
[1]
  Potency: inactive
[2]
  Potency: inactive

## CCOP(=S)(OCC)Oc1nc(Cl)n(C(C)C)n1
[1]
  Potency: inactive
[2]
  Potency: inactive

— PubChem BioAssay (Tox21)
